± gives the standard deviation.

What all share (test): peptide microarray binding signal (635 nm), min-max normalized on array (fraction of array maximum); higher = stronger binding
Common to all, as to conditions: peptide region: H3 5-17

For experiment [1], the target named is T1, HaloTag-ATRX ADD domain (163-292).
T1 chain: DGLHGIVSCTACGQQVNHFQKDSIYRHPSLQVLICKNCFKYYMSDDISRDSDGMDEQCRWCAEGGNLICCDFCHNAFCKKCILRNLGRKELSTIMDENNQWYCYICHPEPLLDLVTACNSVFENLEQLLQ
The gist of the method:
(§1)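 Arrays carried histone 13-mer peptide–cellulose conjugates printed in triplicate on nitrocellulose alongside a Cy3 tracer. After overnight blocking at 4°C, they were incubated for 1 h at 4°C with biotin-labelled HaloTag reader fusions (10 nM to 1 μM) plus streptavidin-Alexa Fluor 647, or with rabbit histone antibodies (1:10,000 to 1:2,000) plus anti-rabbit Alexa 647. Scanning on an Axon GenePix 4000B used 635 nm for signal and 532 nm for misprints. The binding signal reported is each triplicate's mean spot intensity after per-library min-max scaling.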

Experiment [2] addresses HaloTag-ING2 PHD (mouse Ing2 200-280). The gist of the method:
as §1

Experiment [3] concerns the target anti-H3K4me3 antibody ab8580. The gist of the method:
as §1

The target in experiment [4] is anti-H3K9me3 antibody ab8898. The gist of the method: as §1
The mark [5] stands for this setting: peptide modifications: H3K9me2 H3K14me1, binder concentration: 1:2,000 dilution.
[6] abbreviates: peptide modifications: H3K9me2 H3K14me1, binder concentration: 1:10,000 dilution.
The mark [7] stands for this setting: peptide modifications: H3K9me2 H3K14me2, binder concentration: 1:2,000 dilution.
Setting [8] is: peptide modifications: H3K9me2 H3K14me2, binder concentration: 1:10,000 dilution.
Setting [9] is: peptide modifications: H3K9me1 H3K14me1, binder concentration: 1:2,000 dilution.
[10] abbreviates: peptide modifications: H3K9me1 H3K14me1, binder concentration: 1:10,000 dilution.
The mark [11] stands for this setting: peptide modifications: H3K9me2 H3K14ac, binder concentration: 1:2,000 dilution.
Setting [12] is: peptide modifications: H3K9me2 H3K14ac, binder concentration: 1:10,000 dilution.
Setting [13] is: peptide modifications: H3K9me1, binder concentration: 1:2,000 dilution.
[14] abbreviates: peptide modifications: H3K9me1, binder concentration: 1:10,000 dilution.

On to QTARKSTGGKAPR [H3 5-17 Q T A R Kme2 S T G G Kme A P R], for which the “peptide microarray binding signal” value in experiment [1] (peptide modifications: H3K9me2 H3K14me1, binder concentration: 50 nM) stood at 0.00589 ± 7.1e-05; in experiment [1] (peptide modifications: H3K9me2 H3K14me1, binder concentration: 500 nM) it was 0.015 ± 0.0013; in experiment [2] (peptide modifications: H3K9me2 H3K14me1, binder concentration: 10 nM), 0.00812 ± 0.00048; in experiment [2] (peptide modifications: H3K9me2 H3K14me1, binder concentration: 100 nM), 0.0359 ± 0.0037; in experiment [3] (setting [5]), 0.00455 ± 0.00086; in experiment [3] (setting [6]) it was 0.00365 ± 0.00015. Also, the figures for the “peptide microarray binding signal” value in experiment [4] (setting [5]) and in experiment [4] (setting [6]) were 0.217 ± 0.078 and 0.0891 ± 0.021, respectively.
In the case of QTARKSTGGKAPR [H3 5-17 Q T A R Kme2 S T G G Kme2 A P R], the “peptide microarray binding signal” value worked out at 0.00555 ± 0.0003 in experiment [1] (peptide modifications: H3K9me2 H3K14me2, binder concentration: 50 nM); 0.011 ± 0.00059 in experiment [1] (peptide modifications: H3K9me2 H3K14me2, binder concentration: 500 nM); 0.00937 ± 0.00041 in experiment [2] (peptide modifications: H3K9me2 H3K14me2, binder concentration: 10 nM); 0.00999 ± 0.0011 in experiment [2] (peptide modifications: H3K9me2 H3K14me2, binder concentration: 100 nM); 0.00672 ± 0.00077 in experiment [3] (setting [7]); 0.00496 ± 0.00056 in experiment [3] (setting [8]). Also, the “peptide microarray binding signal” value was found to be 0.175 ± 0.021 in experiment [4] (setting [7]) and 0.0735 ± 0.0023 in experiment [4] (setting [8]).
In the case of QTARKSTGGKAPR [H3 5-17 Q T A R Kme S T G G Kme A P R], the “peptide microarray binding signal” value in experiment [1] (peptide modifications: H3K9me1 H3K14me1, binder concentration: 50 nM) was 0.00339 ± 6.1e-05; in experiment [1] (peptide modifications: H3K9me1 H3K14me1, binder concentration: 500 nM) it was 0.00657 ± 6.6e-05; in experiment [2] (peptide modifications: H3K9me1 H3K14me1, binder concentration: 10 nM) it was 0.00388 ± 5.4e-05; in experiment [2] (peptide modifications: H3K9me1 H3K14me1, binder concentration: 100 nM), 0.0145 ± 0.0038; in experiment [3] (setting [9]) it was 0.00068 ± 1.9e-05; in experiment [3] (setting [10]), 0.000571 ± 1.1e-05. In addition, the “peptide microarray binding signal” value stood at 0.0061 ± 0.0011 in experiment [4] (setting [9]) and 0.00283 ± 0.00027 in experiment [4] (setting [10]).
As for QTARKSTGGKAPR [H3 5-17 Q T A R Kme2 S T G G Kac A P R], the “peptide microarray binding signal” value in experiment [1] (peptide modifications: H3K9me2 H3K14ac, binder concentration: 50 nM) was 0.002382 ± 1.1e-05; in experiment [1] (peptide modifications: H3K9me2 H3K14ac, binder concentration: 500 nM), 0.0103 ± 0.00014; in experiment [2] (peptide modifications: H3K9me2 H3K14ac, binder concentration: 10 nM), 0.0115 ± 0.001; in experiment [2] (peptide modifications: H3K9me2 H3K14ac, binder concentration: 100 nM) it was 0.00886 ± 0.0033; in experiment [3] (setting [11]) it was 0.00225 ± 0.00054; in experiment [3] (setting [12]) it was 0.00228 ± 0.00034. In addition, the “peptide microarray binding signal” value in experiment [4] (setting [11]) was 0.0906 ± 0.0013; in experiment [4] (setting [12]), 0.0371 ± 0.015.
In the case of QTARKSTGGKAPR [H3 5-17 Q T A R Kme S T G G K A P R], the “peptide microarray binding signal” value stood at 0.00445 ± 0.00012 in experiment [1] (peptide modifications: H3K9me1, binder concentration: 50 nM); 0.00171 ± 7.9e-05 in experiment [1] (peptide modifications: H3K9me1, binder concentration: 500 nM); 0.00448 ± 0.00018 in experiment [2] (peptide modifications: H3K9me1, binder concentration: 10 nM); 0.002055 ± 2e-05 in experiment [2] (peptide modifications: H3K9me1, binder concentration: 100 nM); 0.000642 ± 1.6e-05 in experiment [3] (setting [13]); 0.0139 ± 0.012 in experiment [3] (setting [14]). Moreover, the “peptide microarray binding signal” value was 0.0007551 ± 6.5e-06 in experiment [4] (setting [13]) and 0.00121 ± 2.4e-05 in experiment [4] (setting [14]).

(Values after the supplement of paper PMC4022240.)
